An excerpt weighted towards active compounds, which were near 13% of everything screened.
USP17 block: blocks human USP17 ubiquitin-rhodamine cleavage; A8MUK1; purified USP17, Ub-rhodamine cleavage fluorescence, 3 h; inhibition, % at 50 µM; hit rate 6.5% among 47,000
USP28 block: inhibitors of human USP28 deubiquitinase | Q96RU2 | AID 1645857 | hit rate 3% among 47,000 | inhibition, % at 25 µM | purified USP28, Ub-rhodamine cleavage fluorescence, 30 min
USP8 inh: blocks human USP8 ubiquitin-rhodamine cleavage. hit rate 4.2% among 47,000. inhibition, % at 20 µM. purified USP8, Ub-rhodamine cleavage fluorescence, 30 min. P40818. AID 1645853
USP30 inh: blocks human USP30 ubiquitin-rhodamine cleavage. Q70CQ3. purified USP30, Ub-rhodamine cleavage fluorescence. inhibition, % at 25 µM. hit rate 5.3% among 47,000
An asterisk follows results filed as active; . = not tested or not shown. Rule as the data show it: active = inhibition above about 30%; inactive = the rest.

SMILES | USP17 block | USP28 block | USP8 inh | USP30 inh
CCOC(=O)c1ccc(S(=O)(=O)N2CCC(C(=O)OC(C)C(=O)Nc3cccc([N+](=O)[O-])c3)CC2)cc1 (configuration not stated) | 8 | 42* | -59 | 83*
c1cnn(-c2ccc(-c3noc(C4CCCC4)n3)cn2)c1 | 20 | 16 | 21 | 22
O=C(CO)N1CCc2nc3ccccc3n2C(Cc2ccccc2)C1 (configuration not stated) | 7 | 2 | 1 | 10
COc1ccc2nc(N(CCCn3ccnc3)C(=O)c3ccc(Cl)s3)sc2c1 | 42* | 25 | -29 | 50*
COc1ccc(NC(=O)c2cc3c(C(F)(F)F)nn(C)c3s2)cc1 | 48* | 18 | 13 | 24
Clc1ccc(Oc2nc3ccccc3c3nnc(-c4ccc(Br)cc4)n23)c(Cl)c1 | 37* | 2 | 5 | 19
COC1/C=C/OC2(C)Oc3c(C)c(O)c4c(c3C2=O)C(=O)C=C(NC(=O)/C(C)=C\C=C\C(C)C(O)C(C)C(O)C(C)C(OC(C)=O)C1C)C4=O (configuration not stated) | 64* | 9 | -9 | -61
O=C(Nc1ccccc1F)NC1CCCc2ccccc21 (configuration not stated) | 3 | 1 | 11 | 40*
Cc1sc(NC(=O)CN2CCCC2)nc1-c1ccc2c(c1)CCN2S(=O)(=O)c1ccccc1 | 39* | 3 | 10 | -16
Cc1nn(-c2ccccc2)c2[nH]c(=O)c(CNc3ccccc3)cc12 | 27 | -38 | 4 | -38
Cc1ccccc1NC(=O)c1cc(S(=O)(=O)N2CCCCCC2)ccc1Cl | . | 24 | 27 | 63*
Cn1c(C(=O)O)c(CNCCC2=CCCCC2)c2ccccc21 | -17 | -20 | -2 | -14
Cc1cc(C)nc(-n2nc(C)cc2NC(=O)c2cccc(Cl)c2)n1 | 4 | -2 | -14 | -59
CCCc1ccc(S(=O)(=O)N2CCC(N3CCOCC3)CC2)cc1 | 20 | 14 | 7 | 24
Cc1cccc(C(=O)Nc2ccc3c(c2)C(=O)N(C)c2ccccc2O3)c1 | 17 | 47* | 18 | 16
COc1ccc(C(CC(=O)Nc2ccc(Cl)cc2F)NC(=O)C(F)(F)F)cc1 (configuration not stated) | 31* | -6 | 1 | 12
Cc1ccc(-c2onc(C)c2C)cc1S(=O)(=O)NC1CCN(Cc2ccccc2)CC1 | -27 | -14 | -13 | -118
COCCCNC(=O)C1c2ccccc2C(=O)N(Cc2ccccc2)C12CCCC2 (configuration not stated) | . | -12 | -8 | -15
COc1cccc(-c2nc3n(n2)C(c2ccncc2)C(C(N)=O)=C(C)N3)c1 (configuration not stated) | -1 | 4 | 3 | 30*
C[C@@H](C(=O)NCc1ccc2c(c1)OCO2)N1C(=O)N2CCc3c([nH]c4ccccc34)[C@@]2(C)C1=O | 30 | 15 | 11 | 33*
O=c1[nH]c2ccccc2cc1CN(c1ccccc1)S(=O)(=O)c1ccc(Cl)cc1 | 48* | -3 | 4 | -1
N#Cc1c(-c2ccccc2)nc(N2CCCC2)nc1N1CCCC1 | -10 | -8 | -137 | -23
O=c1oc2ccccc2cc1-c1nc(-c2ccc(Oc3ccccc3)cc2)cs1 | 42* | 36* | 53* | -127
c1coc(-c2cc3nc(NCc4ccc5c(c4)OCO5)ccn3n2)c1 | 4 | 26 | 58* | -179
COc1ccc(C2CC(=O)Nc3c2cc(Br)c2ccccc32)c(OC)c1 (configuration not stated) | -4 | -6 | -4 | -21
SMILES | USP17 block | USP28 block | USP8 inh | USP30 inh
CNc1ccc(Oc2nc(F)c(Cl)c3c2N(CC2CCCO2)CCS3(=O)=O)cc1 (configuration not stated) | 12 | -1 | 25 | 16
CC(C)c1c(O)ccc2c1CCC1[C@@](C)(C=O)CCC[C@]21C (some centres not stated) | 35* | 14 | 5 | 18
Cc1cc2cc(CNC(=O)Cc3ccc([N+](=O)[O-])cc3)ccc2[nH]1 | 37* | 16 | -73 | 21
CC(C)n1nccc1CN1C[C@@H](O)[C@H](NC(=O)c2cscn2)C1 | 2 | -10 | -7 | -33
CNC(=O)[C@H]1CCS(=O)(=O)[C@@H]2CN(Cc3ccc(C)cc3)C[C@H]12 | -11 | -25 | -30 | -10
CCN(CC)S(=O)(=O)c1ccc2[nH]c(=O)cc(C(=O)Nc3ccc4c(c3)OCO4)c2c1 | -23 | -2 | 60* | -29
CC1Cc2ccccc2N1C(=O)CCS(=O)(=O)c1ccc2c(c1)SCC(=O)N2 (configuration not stated) | -75 | -79 | -58 | -297
COc1cc(OC)c(NC(=O)Cn2c(=O)n(Cc3ccccc3Cl)c(=O)c3cc(OC)c(OC)cc32)cc1Cl | 29 | 36* | 26 | 60*
Cc1ccc(-n2cc(C(=O)N3CCN(c4ccccc4)CC3)nn2)cc1 | 40* | 10 | 40* | 44*
N#Cc1cccc(NC(=O)CC(=O)Nc2ccc3nc4n(c(=O)c3c2)CCCCC4)c1 | -1 | -115 | 56* | -35
Cc1cccc(C(=O)N2CCc3cc(-c4nc(NC(=O)CN5CCCCCC5)sc4C)ccc32)c1 | 17 | 1 | 11 | -13
O=C1CC(O)C(C2=CC(=O)c3c(O)cccc3C2=O)O1 (configuration not stated) | 71* | 83* | -94 | 8
CCOc1cc(C2C3=C(CC(c4ccccc4)CC3=O)Nc3ccccc3N2C(C)=O)ccc1OCc1ccc(Cl)cc1 (configuration not stated) | -8 | 1 | 1 | 0
Cc1cccc(Cn2nc(C(C)(C)C)cc2C(=O)NCc2cccs2)c1 | -1 | 5 | 1 | 10
CC(=O)O[C@@H]1/C=C(/C)[C@H](OC(=O)c2ccc(O)cc2)C/C=C(/C)CCCC1(C)C | 31* | 6 | 12 | 15
c1cncc(-c2noc(COC3CCN(Cc4ccoc4)CC3)n2)c1 | 0 | -2 | -12 | 5
O=C(Nc1ccc(NC(=O)c2ccccc2O)cc1)Nc1ccc(OCc2ccccc2)cc1 | -19 | -115 | 91* | -479
Cn1c(=O)c2nscc2n(CC(=O)Nc2ccc(Cl)cc2)c1=O | 22 | . | -11 | .
CN(C)c1ccc(C2CC(c3c(O)n(C)c(=O)[nH]c3=O)=Nc3ccccc3S2)cc1 (configuration not stated) | 65* | 51* | 18 | 24
COc1ccccc1NC(=O)C1CN(c2nc3ccccc3s2)C1 | 38* | . | -3 | .
COc1ccc(S(=O)(=O)N2CCC(c3ncncc3-c3ccnc(N)c3)C2)cc1 (configuration not stated) | -4 | -27 | -12 | -41
O=C(COc1ccccc1-c1nc(-c2ccccc2)no1)Nc1ccccc1 | 14 | 0 | -1 | 8
CN(CCc1noc(-c2ccccc2Cl)n1)C(=O)c1ccc(C#N)cc1 | 19 | 13 | 13 | 31*
COc1ccc(-c2n[nH]n3c2nc(=O)c2ccc(C(=O)NCc4ccco4)cc23)cc1 | 19 | 8 | 14 | -116
Cc1c(-c2ccccc2)sc2ncnc(NCC3CCCO3)c12 (configuration not stated) | -7 | -4 | -8 | -11
O=C(Cn1ncc2cc([N+](=O)[O-])ccc21)N1CCc2ccccc21 | -4 | -42 | 1 | -191

Source: PubChem BioAssay (Buhrlage Lab, Dana-Farber Cancer Institute and Novartis Institutes for BioMedical Research (Cambridge, Mass))
